Source: PubChem
Shown are actives, neighbours in structure and some others; about 1.4% of the full set was active somewhere.
ASM inhibitor: blocks human secretory acid sphingomyelinase | P17405 | placental ASM, HMU-PC fluorogenic substrate, 60 min | Potency, µM (doses to about 57.5 µM), for inactives: top-dose activity change, negative = inhibition, actives largely listed as inhibitors | 340,000 compounds, 0.006% hits; note: potency is the fitted concentration of half-maximal effect
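Fluorogenic HMU-PC substrate (9 uM final) is turned over by placental ASM in 60 min at 37 C after a 10 min compound preincubation. Reaction ended by alkaline stop (pH 10), with fluorescence read at 386/447 nm.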
ALOX12 inh: inhibitors of human 12S-lipoxygenase ALOX12; P18054; purified 12hLO, xylenol orange hydroperoxide absorbance; Potency, µM (titrated, usually from 108 µM), for the others: at the highest dose activity change, negative = inhibition, usual class: inhibitors; 580,000 compounds, 1.1% hits; AID 1671190; note: potency is the fitted concentration of half-maximal effect; % is set by controls: 0 for no effect and ±100 for the full control effect
Target sequence (P18054 whole entry, looked up): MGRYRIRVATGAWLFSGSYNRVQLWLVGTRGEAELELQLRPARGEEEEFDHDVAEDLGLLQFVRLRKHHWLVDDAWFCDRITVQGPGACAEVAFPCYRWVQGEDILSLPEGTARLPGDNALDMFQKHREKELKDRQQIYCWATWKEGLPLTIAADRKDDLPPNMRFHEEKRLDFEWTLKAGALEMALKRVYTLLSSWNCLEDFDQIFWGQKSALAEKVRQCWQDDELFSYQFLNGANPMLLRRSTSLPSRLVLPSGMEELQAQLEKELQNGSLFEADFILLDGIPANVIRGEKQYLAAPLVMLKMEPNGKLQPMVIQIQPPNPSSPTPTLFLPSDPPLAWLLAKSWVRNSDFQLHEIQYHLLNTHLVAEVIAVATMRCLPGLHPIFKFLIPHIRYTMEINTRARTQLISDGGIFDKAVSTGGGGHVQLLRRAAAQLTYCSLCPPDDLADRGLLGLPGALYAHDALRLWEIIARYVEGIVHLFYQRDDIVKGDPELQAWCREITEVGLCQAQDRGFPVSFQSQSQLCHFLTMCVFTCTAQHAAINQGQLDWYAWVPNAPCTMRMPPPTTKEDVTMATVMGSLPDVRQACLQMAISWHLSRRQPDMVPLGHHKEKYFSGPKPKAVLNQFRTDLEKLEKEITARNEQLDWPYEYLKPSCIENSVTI
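Purified human 12hLO (150 nM final) in 25 mM Hepes, 0.01% Triton X-100, pH 7.0 was preincubated 15 min at room temperature with compound. Then 40 uM arachidonic acid was added, 30 min. Hydroperoxide was read by Fe-XO absorbance ratio 573/405 nm.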
Vif-A3G inh: inhibitors of Vif-APOBEC3G interaction. Q9HC16. HeLa A3G-eYFP + Vif (tagged APOBEC3G with the HIV-1 protein that degrades it), YFP fluorescence, overnight. Potency, µM (doses to about 46.1 µM), without a hit: at the top dose activity, negative = active, most hits filed as inhibitors. 410,000 compounds, 0.076% hits. AID 602310; note: potency is the fitted concentration of half-maximal effect; % is set by controls: 0 for no effect and ±100 for the full control effect; nearly all actives have a fitted effect of over 60% in size
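Read-out is eYFP fluorescence (Ex 488/Em 500-530) from Vif-expressing HeLa A3G-eYFP cells; more signal means A3G escaped Vif-mediated degradation. Cells plated overnight, compound pinned in, incubated overnight at 37 deg C.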
PTAP TSG101 blk: blocks PTAP/TSG101 interaction to inhibit HIV-1 budding. Potency, µM (highest dose often 115 µM), without a hit: at the highest dose activity change, negative = inhibition, actives largely listed as inhibitors. Fluorescence polarization, FITC-PTAP peptide / Tsg101 binding. Q99816. 340,000 tested, under 10 active; active = well fitted inhibition curve with a large enough effect in the main read-out, with a control signal flat, not every such curve was filed as active; inconclusive = small, poorly fitted or top-dose-only effect, or effect the other way, or a change in a side signal; inactive = no such curve, though single readings can be large or run the other way; note: potency is the fitted concentration of half-maximal effect; % of control where 0% means no effect
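Fluorescence anisotropy tracks displacement of a FITC-tagged PTAP peptide (50 nM) from the Tsg101 binding domain (10 uM), following a 20 min room-temperature incubation at pH 7.5.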
Vif-APOBEC3F blk: Vif-A3F binding inhibition; 390,000 compounds, 0.2% hits; HeLa A3F-eYFP + Vif (tagged APOBEC3F with the HIV-1 protein that degrades it), YFP fluorescence increase; Potency, µM (highest dose often 46.1 µM), for the others: at the highest dose activity, negative = active; AID 602313; note: potency is the fitted concentration of half-maximal effect; % of control where 0% means no effect; nearly all actives have a fitted effect of over 65% in size
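HeLa cells stably expressing Vif plus C-terminally eYFP-tagged A3F were seeded, incubated overnight at 37 deg C, dosed with compound, incubated overnight again at 37 deg C. Yellow fluorescence (Ex 488/Em 500-530) reported blocked Vif-mediated A3F-eYFP degradation.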
Akt phos inh: blocks phosphorylation of Akt; Neuro2A IGF-stimulated pAkt S473 HTRF, 20 min; hits give low values; 360,000 compounds, 0.32% hits; activity change, % for hits at 50 µM; in the data active = activity change below about -80%; inconclusive = mostly about -51% to -80%; note: % is set by controls: 0 for no effect and ±100 for the full control effect
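Single-point screen (50 µM final compound) in Neuro2A cells stimulated 20 min with 6 nM IGF at 37 deg C. After lysis, Ser473-phosphorylated Akt read by HTRF (ex 330 nm, em 615/665 nm) as the 665/615 ratio.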
* marks the source's active call; other numbers are inactive results; i = inactive; ? = inconclusive; · = no result given; ! = not confirmed by another sample; [ ] = remark or other dose. Unless noted, calls come from the whole dose curve; as a rule, active = well fitted curve in the direction sought with a large enough effect; inconclusive = small, poorly fitted or top-dose-only effect, or another doubt; inactive = no such curve, though single readings can be large; an effect the other way counts as inactive or inconclusive.

SMILES | ASM inhibitor | ALOX12 inh | Vif-A3G inh | PTAP TSG101 blk | Vif-APOBEC3F blk | Akt phos inh
COCCN[C@@H]1C[C@@H]2c3[nH]c4ccccc4c3C[C@@H](C(=O)OC)N2[C@H](c2ccc(F)c(F)c2)C1 | · | 37% | · | · | · | ·
CCOC(=O)c1sc2cccc(F)c2c1COC(=O)c1cccs1 | · | -10% | · | · | · | ·
NC1CC(c2cc(N3CCN(c4nnc(C(F)(F)F)s4)CC3)ncn2)C1 (stereo not drawn) | · | 9% | · | · | · | ·
O=C(Nc1cccc(-c2nc3ccccc3s2)c1)[C@@H]1CCCN1C(=O)c1cccs1 | · | 40µM* | · | · | · | ·
COC(CNC(=O)c1ccc(-n2c(=S)[nH]c3ccccc3c2=O)cc1)OC | -1% | 0% | 0% | -1% | -15% | i
CC(=O)c1c(N2CCCC2)[nH]c(-c2ccccc2)nc1=S | 2% | 45µM* | -16% | -3% | -10% | i
CC/C=C\CCCCCO | · | 7% | · | · | · | ·
CCCCCCc1nc2c(=O)[nH]c3ccccc3c2o1 | 5% | 24% | 0% | 1% | 1% | -87%*
COc1cc(OC)c(CC2C(=O)Nc3ccc(Br)cc32)c(OC)c1 (stereo not drawn) | · | -25% | · | · | · | ·
Cc1ccc(C2CC(=O)N3CN(Cc4ccco4)CSC3=C2C#N)cc1 (stereo not drawn) | -6% | 6.3µM* | 3% | -7% | 0% | i
Cc1cc(SCC(=O)NN2C(=O)NC3(CCC(C)CC3)C2=O)nc2c(C)cccc12 (stereo not drawn) | · | -9% | · | · | · | ·
COc1cccc(C=C(C#N)C(=O)c2ccccc2)c1 | · | ? | -6% | · | · | i
CC(=O)NC1(C)CCN(Cc2ccccc2-c2ccc3c(ccn3C)c2)C1 (stereo not drawn) | · | 28µM* | · | · | · | ·
O=C(CCn1c(=O)oc2ccccc21)Nc1cccc(S(=O)(=O)N2CCCC2)c1 | · | 14% | · | · | · | ·
O=C1CCC(C(=O)Nc2cccc(S(=O)(=O)Nc3ccccc3F)c2)=NN1 | -2% | 32µM* | 0% | -2% | 4% | i
CCN(CC)C(=O)Cn1c(=O)n(-c2ccccc2)c(=O)c2c3c(sc21)CCC3 | -2% | ? | 0% | -10% | 11µM*! | i
Cc1nnc(NC(=O)c2sc3nc(-c4cccs4)cc(C(F)(F)F)c3c2N)s1 | -12% | 5% | ? | ? | 7.1µM* | i
O=C1C(=Cc2cccc(O)c2O)SC(=S)N1CCCN1CCOCC1 | · | 6.3µM* | 0% | · | -12% | i
Cc1cc2c(cc1C)NC(CC(=O)Nc1cccc(C)c1C)C(=O)N2 (stereo not drawn) | · | 140% | -15% | · | -5% | ·
CCC(=O)Oc1ccc2c(c1)O/C(=C\c1ccco1)C2=O | 11% | 25µM* | -9% | ? | ? | i
O=C(Nc1ccccc1)Nc1ccccc1 | 0% | 13% | 0% | 3% | 5% | i
Cc1[nH]c2ccccc2c1C(c1ccccc1)c1ccc(Cl)s1 (stereo not drawn) | · | -14% | -13% | · | 5% | ·
CC1CCCN(C(=S)SCC(=O)c2cc(Br)cc(Br)c2O)C1 (stereo not drawn) | -1% | 6.3µM* | 7% | -1% | ? | i
CCOC(=O)C1=C(Cc2ccc(C)cc2)C(=O)c2ccccc2C1=O | · | 11µM* | · | · | · | ·
Cc1ccc(C)c(C(=O)NCCN(C)C)c1 | -1% | 0% | -1% | -5% | -5% | -110%*
SMILES | ASM inhibitor | ALOX12 inh | Vif-A3G inh | PTAP TSG101 blk | Vif-APOBEC3F blk | Akt phos inh
CCOC(=O)CSC1=Nc2ccccc2C2=NC(CC(=O)NCc3ccccc3)C(=O)N12 (stereo not drawn) | 36% | 10µM* | -4% | -2% | -12% | i
Cn1cccc1CN1CCCC2(Cc3ccccc3CNC2=O)C1 (stereo not drawn) | · | 5%[6.33 µM] | · | · | · | ·
FC(F)(F)c1cccc(/C=N/Nc2ccc(Cl)cc2)c1 | · | 7.1µM* | · | · | · | ·
CCn1c(SCc2coc(-c3cccs3)n2)nnc1-c1ccccc1 | · | -23% | · | · | · | ·
COc1ccc(-c2csc(CCn3nc(C)c4c(C(F)(F)F)cc(=O)[nH]c43)n2)cc1 | · | 18µM* | · | · | · | ·
CC(Oc1ccccc1)C(=O)N1CCC2(CC1)NC(=O)N(c1ccccc1Cl)N2 (stereo not drawn) | · | 1.4µM* | · | · | · | ·
